Inconclusive results are not listed. A call without a number means that no potency is given here. The source made the active and inactive calls. Calls come from the whole dose curve; as a rule, active = well fitted inhibition curve with a large enough effect; inconclusive = small, poorly fitted or top-dose-only effect; inactive = flat fitted curve, though single readings scatter.
Tests used:
Assay in all cases: qHTS profiling for inhibitors of Plasmodium falciparum proliferation (AID 504749); note: nearly all actives have a fitted effect of over 60% in size
Conditions in all cases: P. falciparum in erythrocytes, SYBR Green DNA, 72 h; series mostly up to 28.7 µM
[1] = tested on: CP217
In short: (§1)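 Quantitative HTS: compounds pinned into medium, infected erythrocytes added (0.3% parasitemia, 2.5% hematocrit), 72 h culture at 37 C under 5% CO2. Saponin/Triton lysis with SYBR Green I, overnight RT, then fluorescence read.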

[2] = tested on: CP237
In short: as §1

[3] = tested on: CP238
In short: as §1

[4] = tested on: CP247
In short: as §1

[5] = tested on: CP250
In short: as §1

[6] = tested on: CP252
In short: as §1

[7] = tested on: CP256
In short: as §1

[8] = tested on: CP260
In short: as §1

[9] = tested on: CP262
In short: as §1

[10] = tested on: CP265
In short: as §1

[11] = tested on: CP266
In short: as §1

[12] = tested on: CP268
In short: as §1

[13] = tested on: CP269
In short: as §1

[14] = tested on: CP286
In short: as §1

[15] = tested on: CP291
In short: as §1

[16] = tested on: CP305
In short: as §1

[17] = tested on: CP315
In short: as §1

[18] = tested on: CP325
In short: as §1

[19] = tested on: CP329
In short: as §1

[20] = tested on: CP297
In short: as §1
Potency is the fitted concentration of half-maximal effect.

## O=c1cc[nH]c(=S)[nH]1
[1]
  Potency: inactive
[2]
  Potency: inactive
[3]
  Potency: inactive
[4]
  Potency: inactive
[5]
  Potency: inactive
[6]
  Potency: inactive
[7]
  Potency: inactive
[8]
  Potency: inactive
[9]
  Potency: inactive
[10]
  Potency: inactive
[11]
  Potency: inactive
[12]
  Potency: inactive
[13]
  Potency: inactive
[14]
  Potency: inactive
[15]
  Potency: inactive
[16]
  Potency: inactive
[17]
  Potency: inactive
[18]
  Potency: inactive
[19]
  Potency: inactive

## CCN(CC)CCNC(=O)c1c(C)[nH]c(/C=C2\C(=O)Nc3ccc(F)cc32)c1C
[1]
  Potency: 11.2 µM (active)
[2]
  Potency: 8.91 µM (active)
[3]
  Potency: 7.94 µM (active)
[4]
  Potency: 10 µM (active)
[5]
  Potency: 14.1 µM (active)
[6]
  Potency: 7.94 µM (active)
[7]
  Potency: 11.2 µM (active)
[8]
  Potency: 7.08 µM (active)
[13]
  Potency: 5.36 µM (active)
[14]
  Potency: 11.2 µM (active)
[17]
  Potency: 10.7 µM (active)
[19]
  Potency: 12 µM (active)

## O=C(O)c1ccccc1O
[1]
  Potency: inactive
[2]
  Potency: inactive
[3]
  Potency: inactive
[4]
  Potency: inactive
[5]
  Potency: inactive
[6]
  Potency: inactive
[7]
  Potency: inactive
[8]
  Potency: inactive
[9]
  Potency: inactive
[10]
  Potency: inactive
[11]
  Potency: inactive
[12]
  Potency: inactive
[13]
  Potency: inactive
[14]
  Potency: inactive
[15]
  Potency: inactive
[16]
  Potency: inactive
[17]
  Potency: inactive
[18]
  Potency: inactive
[19]
  Potency: inactive

## CC(C)(C)C(=O)NCCCC(=O)O
[1]
  Potency: inactive
[2]
  Potency: inactive
[3]
  Potency: inactive
[4]
  Potency: inactive
[5]
  Potency: inactive
[6]
  Potency: inactive
[7]
  Potency: inactive
[9]
  Potency: inactive
[10]
  Potency: inactive
[11]
  Potency: inactive
[12]
  Potency: inactive
[13]
  Potency: inactive
[14]
  Potency: inactive
[15]
  Potency: 12 µM (active)
[20]
  Potency: inactive
[16]
  Potency: inactive
[17]
  Potency: inactive
[18]
  Potency: inactive
[19]
  Potency: inactive

## [O-][n+]1cccc(CO)c1
[1]
  Potency: inactive
[2]
  Potency: inactive
[3]
  Potency: inactive
[4]
  Potency: inactive
[5]
  Potency: inactive
[6]
  Potency: inactive
[7]
  Potency: inactive
[8]
  Potency: inactive
[9]
  Potency: inactive
[10]
  Potency: inactive
[11]
  Potency: inactive
[12]
  Potency: inactive
[13]
  Potency: inactive
[14]
  Potency: inactive
[15]
  Potency: inactive
[20]
  Potency: inactive
[16]
  Potency: inactive
[17]
  Potency: inactive
[18]
  Potency: inactive
[19]
  Potency: inactive

## Cc1cc(N)c2ccccc2[n+]1CCCCCCCCCC[n+]1c(C)cc(N)c2ccccc21
[1]
  Potency: 0.447 µM (active)
[2]
  Potency: 0.126 µM (active)
[3]
  Potency: 0.282 µM (active)
[4]
  Potency: 1.58 µM (active)
[5]
  Potency: 0.708 µM (active)
[6]
  Potency: 0.447 µM (active)
[7]
  Potency: 0.0794 µM (active)
[8]
  Potency: 0.631 µM (active)
[9]
  Potency: 181 nM (active)
[10]
  Potency: 0.4 nM (active)
[12]
  Potency: 572 nM (active)
[13]
  Potency: 0.51 µM (active)
[14]
  Potency: 0.447 µM (active)
[15]
  Potency: 0.405 µM (active)
[20]
  Potency: 405 nM (active)
[16]
  Potency: 228 nM (active)
[17]
  Potency: 0.721 µM (active)
[18]
  Potency: 572 nM (active)
[19]
  Potency: 0.642 µM (active)

## CCCCOC(=O)c1ccc(O)cc1
[1]
  Potency: inactive
[2]
  Potency: inactive
[3]
  Potency: inactive
[4]
  Potency: inactive
[5]
  Potency: inactive
[6]
  Potency: inactive
[7]
  Potency: inactive
[8]
  Potency: inactive
[9]
  Potency: inactive
[10]
  Potency: inactive
[11]
  Potency: inactive
[12]
  Potency: inactive
[13]
  Potency: inactive
[14]
  Potency: inactive
[15]
  Potency: inactive
[20]
  Potency: inactive
[16]
  Potency: inactive
[17]
  Potency: inactive
[18]
  Potency: inactive
[19]
  Potency: inactive

## NC(CSCC(=O)O)C(=O)O (stereo not drawn)
[1]
  Potency: inactive
[2]
  Potency: inactive
[3]
  Potency: inactive
[4]
  Potency: inactive
[5]
  Potency: inactive
[6]
  Potency: inactive
[7]
  Potency: inactive
[8]
  Potency: inactive
[9]
  Potency: inactive
[10]
  Potency: inactive
[12]
  Potency: inactive
[13]
  Potency: inactive
[14]
  Potency: inactive
[15]
  Potency: inactive
[20]
  Potency: inactive
[16]
  Potency: inactive
[17]
  Potency: inactive
[18]
  Potency: inactive
[19]
  Potency: inactive

## CCCn1cnc2c1c(=O)n(CCCCC(C)=O)c(=O)n2C
[1]
  Potency: inactive
[2]
  Potency: inactive
[3]
  Potency: inactive
[4]
  Potency: inactive
[5]
  Potency: inactive
[6]
  Potency: inactive
[7]
  Potency: inactive
[8]
  Potency: inactive
[9]
  Potency: inactive
[10]
  Potency: inactive
[11]
  Potency: inactive
[12]
  Potency: inactive
[14]
  Potency: inactive
[15]
  Potency: inactive
[20]
  Potency: inactive
[16]
  Potency: inactive
[17]
  Potency: inactive
[18]
  Potency: inactive
[19]
  Potency: inactive

## CC1=C(CC(=O)O)c2cc(F)ccc2/C1=C\c1ccc(S(C)=O)cc1 (stereo not drawn)
[1]
  Potency: inactive
[2]
  Potency: inactive
[3]
  Potency: inactive
[4]
  Potency: inactive
[5]
  Potency: inactive
[6]
  Potency: inactive
[7]
  Potency: inactive
[8]
  Potency: inactive
[9]
  Potency: inactive
[10]
  Potency: inactive
[12]
  Potency: inactive
[13]
  Potency: inactive
[14]
  Potency: inactive
[15]
  Potency: inactive
[20]
  Potency: inactive
[16]
  Potency: inactive
[17]
  Potency: inactive
[18]
  Potency: inactive
[19]
  Potency: inactive

## Nc1ncnc2c1ncn2[C@@H]1O[C@H](CO)[C@@H](O)[C@H]1O
[1]
  Potency: inactive
[2]
  Potency: inactive
[3]
  Potency: inactive
[4]
  Potency: inactive
[5]
  Potency: inactive
[6]
  Potency: inactive
[7]
  Potency: inactive
[8]
  Potency: inactive
[9]
  Potency: inactive
[10]
  Potency: inactive
[11]
  Potency: inactive
[12]
  Potency: inactive
[13]
  Potency: inactive
[14]
  Potency: inactive
[15]
  Potency: inactive
[16]
  Potency: inactive
[17]
  Potency: inactive
[18]
  Potency: inactive
[19]
  Potency: inactive

## CC1=C(/C=C/C(C)=C/C=C/C(C)=C/C(=O)O)C(C)(C)CCC1
[1]
  Potency: inactive
[2]
  Potency: inactive
[3]
  Potency: inactive
[4]
  Potency: inactive
[5]
  Potency: inactive
[6]
  Potency: inactive
[7]
  Potency: inactive
[8]
  Potency: inactive
[9]
  Potency: inactive
[10]
  Potency: inactive
[11]
  Potency: inactive
[12]
  Potency: inactive
[13]
  Potency: inactive
[14]
  Potency: inactive
[15]
  Potency: inactive
[16]
  Potency: inactive
[17]
  Potency: inactive
[18]
  Potency: inactive
[19]
  Potency: inactive
